Compounds without any hit were thinned out: in the full panel of roughly 83,000, 20% have a hit.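 Interpretation: 100, growth as untreated; towards 0, rising growth inhibition; 0, no net growth; 0 to -100, cell death. Compounds scoring below 10 were considered active.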 Calls of active or inactive are those of the source.
System: TK-10 renal
Assay: NCI-60 one-dose screen, 48 h (100 = growth as untreated, 0 = no growth, -100 = all killed)
Details: 10 µM

SMILES	growth
O=C(/C=C/c1ccco1)c1nc2ccccc2n1Cc1ccc(Br)cc1	77.1% (inactive)
O=C(/C=C/c1ccco1)c1nc2ccccc2n1Cc1ccc(F)cc1	92.1% (inactive)
COc1cc2cc(C(=O)N3C[C@@H](CCl)c4c3cc(OC(=O)N3CCN(C)[C@@H]5CSSC[C@@H]53)c3ccccc43)[nH]c2c(OC)c1OC	13.8% (inactive)
C#CC[Se]C(=O)c1ccc2n[se]nc2c1	65.1% (inactive)
O=C(/C=C/c1ccc(Cl)cc1Cl)c1nc2ccccc2n1Cc1ccc(F)cc1	93.6% (inactive)
O=C(/C=C/c1ccc(Cl)cc1)c1nc2ccccc2n1Cc1ccc(Br)cc1	93.7% (inactive)
CCOP(=O)(OCC)C(NC(C)=O)C(=O)SCCN (stereo unspecified)	99.5% (inactive)
COc1cc2cc(C(=O)N3C[C@@H](CCl)c4c3cc(OC(=O)N3CCN(C)[C@@H]5CSSC[C@H]53)c3ccccc43)[nH]c2c(OC)c1OC	-28.4% (active)
COc1ccc2cc([C@H](C)C(=O)[Se]CCC#N)ccc2c1	-90.4% (active)
CC12OOC(C)(OO1)C2CCC(=O)OCCNc1ccnc2cc(Cl)ccc12 (stereo unspecified)	66.3% (inactive)
CC(C)N=C([Se])NC(=O)c1cccs1	56% (inactive)
Cc1ccc2[nH]c(=S)n(-c3ccc(F)cc3)c(=O)c2c1	102% (inactive)
CCOC(=O)C1=C(Nc2ccccc2)C(=O)OC12C(=O)Nc1ccccc12 (stereo unspecified)	137% (inactive)
CC12CCC3(CCC(=O)NCCCNc4ccnc5cc(Cl)ccc45)[C@@](C)(OO[C@]3(C)O1)O2	-17.8% (active)
CC[C@]12C=CCN3CC[C@@]4(c5ccc(OC)cc5N(C)[C@H]4[C@@](O)(C(=O)OC)[C@@H]1OC(=O)CCCC[P+](C1CCCCC1)(C1CCCCC1)C1CCCCC1)[C@@H]32	-64.1% (active)
CC(=O)Oc1ccccc1C(=O)[Se]C(=NC(C)C)NC(C)C	-98.5% (active)

SMILES	growth
COCCOCCOCCOc1ccc(-n2cc(CCCN(CCNc3ccnc4cc(Cl)ccc34)C(=O)CCC(=O)O[C@@H]3O[C@@H]4OC5(C)CC[C@H]6[C@H](C)CC[C@@H]([C@H]3C)[C@@]46OO5)nn2)cc1	52.5% (inactive)
C[C@H]1[C@@H](CC(=O)N[C@@H](Cc2coc3ccccc23)B(O)O)O[C@@H]2OC3(C)CC[C@H]4[C@H](C)CC[C@@H]1[C@@]24OO3	16.5% (inactive)
COP(=O)(CC(F)(F)C(F)(F)F)OC	-40.6% (active)
CC12OOC(C)(OO1)C2CCC(=O)NCCNc1ccnc2cc(Cl)ccc12 (stereo unspecified)	121% (inactive)
CC[C@]12C=CCN3CC[C@@]4(c5ccc(OC)cc5N(C)[C@H]4[C@@](O)(C(=O)OC)[C@@H]1OC(=O)CCC[P+](c1ccc(C)cc1)(c1ccc(C)cc1)c1ccc(C)cc1)[C@@H]32	-88.5% (active)
CC(C)N=C([Se])NC(=O)c1ccccc1	-71.2% (active)
CC[C@]12C=CCN3CC[C@@]4(c5ccc(OC)cc5N(C)[C@H]4[C@@](O)(C(=O)OC)[C@@H]1OC(=O)CCC[P+](C1CCCCC1)(C1CCCCC1)C1CCCCC1)[C@@H]32	-48.6% (active)
CC1=C(COCCOC(=O)c2ccc(S(=O)(=O)F)cc2)C2=C(C)C3(CC3)[C@@](C)(O)C(=O)C2=C1	7.99% (active)
CC[C@]12C=CCN3CC[C@@]4(c5ccc(OC)cc5N(C)[C@H]4[C@@](O)(C(=O)OC)[C@@H]1OC(=O)CCCC[P+](c1ccc(OC)cc1)(c1ccc(OC)cc1)c1ccc(OC)cc1)[C@@H]32	-88.2% (active)
CC1=C(CCC=NNC(N)=O)C2=C(C)C3(CC3)[C@@](C)(O)C(=O)C2=C1	-10.5% (active)
CC[C@@]12CC(C(=O)OC)=C3Nc4cc5c(cc4[C@@]34CCN(C[C@H]3O[C@H]31)[C@@H]24)[C@@H]1[C@H](O5)[C@@H](O)[C@@]2(CC)CC(C(=O)OC)=C3Nc4cc(OC)ccc4[C@@]34CCN1[C@@H]24	16.2% (inactive)
CCOP(=O)(CC(F)(F)C(F)(F)F)OCC	17% (inactive)
CC1=C2C(=C[C@@](C)(COP(=O)(Oc3ccccc3)Oc3ccccc3)[C@@H]2O)C(=O)[C@@](C)(O)C12CC2	-22.2% (active)
CC(=O)Oc1ccccc1C(=O)NC([Se])=NC1CCCCC1	-52.9% (active)
C[C@H]1[C@H](OC(=O)CCC(=O)N(CCCc2cn(-c3ccc(CN4CCOCC4)cc3)nn2)CCNc2ccnc3cc(Cl)ccc23)O[C@@H]2OC3(C)CC[C@H]4[C@H](C)CC[C@@H]1[C@@]24OO3	48.8% (inactive)

Source: PubChem BioAssay (NCI)
